In PubChem BioAssay (EPA / NIEHS):
“And” between values parts separate entries of the source, which are not always exact repeats. Identical values can stand only once. Inconclusive results are not listed. Where a structure was tested more than once in an assay, its records may differ in their call. The source made the active and inactive calls. How the source made its calls, unless noted: active means hit-call score of the fitted dose curve at least 0.9, where 1 is the maximum; inactive means score below 0.9.

Assays:
[1] = CCTE_Shafer_MEA_dev_mutual_information_norm: CCTE's Neural Network Formation Assay for Mutual Information Normalization, Shafer Lab (AID 2284091);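 on AC50: mutual information between electrodes summarised as area under curve across four recording days; potency is for a decrease in mutual information relative to DMSO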
Procedure, shortened: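 Developing rat cortical networks on 16-electrode MEA wells are treated throughout formation (DIV 0–12). Shared electrode information is recorded four times, converted to area-under-curve, and fitted for decreases against DMSO vehicle.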

[2] = CCTE_Shafer_MEA_dev_correlation_coefficient_mean: CCTE's Neural Network Formation Assay for Mean Correlation Coefficient, Shafer Lab (AID 2284093);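 on AC50: well mean pairwise spike train correlation integrated as AUC over recording days 5 to 12; potency fitted for loss of correlation relative to DMSO vehicle wells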
Procedure, shortened: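 Primary rat cortical neurons on PEI-coated 48-well MEA plates (16 electrodes/well) were exposed from plating day 0 through DIV12, with compound renewed at DIV5 and 9. Pairwise spike correlations were averaged per well; trapezoidal AUC across DIV5, 7, 9, 12.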

[3] = BSK_BT_PBMCCytotoxicity: PBMC Cytotoxicity Assessment in the BioMAP Diversity Plus: BT Assay (AID 2284225); settings: primary human B cells with PBMC;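 further: PBMC viability measured by Alamar Blue dye reduction fluorescence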
Procedure, shortened: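 75,000 cells/well; cpd 1 h → SEB + TSST-1 (20 ng/mL final each) → 90 h → Alamar Blue 6 h → fluor. 546/580 nm. DMSO = neg. control/baseline.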

[4] = read-out: Secreted IgG (sIgG), gene 3500; experiment: BSK_BT_sIgG: BioMAP Diversity Plus: BT Assay for Secreted IgG (sIgG) Biomarker Activity (AID 2284226); settings: primary human B cells with PBMC
Procedure, shortened: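 Secreted IgG from a human primary B cell–PBMC co-culture was measured by ELISA 24 hours after dosing, with DMSO defining baseline activity.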

[5] = BSK_BT_Bcell_Proliferation: Viability Assessment in the BioMAP Diversity Plus: BT Assay for B cell Proliferation (AID 2284227); settings: primary human B cells with PBMC
Procedure, shortened: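 Human B cell/PBMC co-culture; test chemical added; 72 h; TCA fix (10%), 0.1% SRB stain, A560 for total protein as a proliferation read-out; positive-direction fit vs DMSO baseline.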

[6] = read-out: Interleukin 6 (IL6), IL6 (gene 3569); experiment: BSK_BT_xIL6: BioMAP Diversity Plus: BT Assay for Interleukin 6 (IL6) Biomarker Activity (AID 2284228); settings: primary human B cells with PBMC
Procedure, shortened: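 IL-6 secretion measured (Luminex xMAP) in human primary B cell + PBMC co-culture at 24 h of chemical exposure; DMSO served as negative control and activity baseline, with curves fitted for increase.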

[7] = read-out: Interleukin 17A (IL17A), IL17A (gene 3605); experiment: BSK_BT_xIL17A: BioMAP Diversity Plus: BT Assay for Interleukin 17A (IL17A) Biomarker Activity (AID 2284229); settings: primary human B cells with PBMC
Procedure, shortened: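 Human primary B cells plus PBMC, treated 24 h with chemicals; supernatant IL-17A quantified on Luminex xMAP beads. Gain of signal over DMSO control scored as activity.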

[8] = read-out: Tumor necrosis factor (Homo sapiens) (UniProt P01375); experiment: BSK_BT_xTNFa: BioMAP Diversity Plus: BT Assay for Tumor necrosis factor alpha (TNF-alpha) Biomarker Activity (AID 2284230); settings: primary human B cells with PBMC
Procedure, shortened: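 Read-out: Luminex xMAP quantitation of secreted TNF-alpha from a B cell/PBMC co-culture 24 h after compound addition. Signal analysed relative to DMSO vehicle, positive fitting direction.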

[9] = read-out: Vascular cell adhesion molecule 1 (VCAM1), VCAM1 (gene 7412); experiment: BSK_MyoF_VCAM1: BioMAP Diversity Plus: MyoF Assay for Vascular cell adhesion molecule 1 (VCAM1) Biomarker Activity (AID 2284231); settings: primary human lung fibroblasts
Procedure, shortened: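 VCAM-1 levels, lung fibroblasts, ELISA, 24 h exposure, increase scored relative to DMSO.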

[10] = CCTE_Mundy_HCI_hNP1_Pro_ResponderAvgInten: CCTE's Proliferation Assay in human neuroprogenitor cells, Mundy Lab (AID 2284224; active means hit-call score of the fitted dose curve at least 0.9, where 1 is the maximum;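 further: human neural progenitor cells hNP1 derived from WA09 embryonic stem cells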)
Procedure, shortened: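 Proliferation was scored as BrdU labelling intensity in human neural progenitors derived from WA09 embryonic cells, measured 26.25 hours after chemical dosing. Activity was fitted relative to DMSO.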

Measured: AC50

Sequence of Tumor necrosis factor (Homo sapiens) (P01375 whole entry, looked up): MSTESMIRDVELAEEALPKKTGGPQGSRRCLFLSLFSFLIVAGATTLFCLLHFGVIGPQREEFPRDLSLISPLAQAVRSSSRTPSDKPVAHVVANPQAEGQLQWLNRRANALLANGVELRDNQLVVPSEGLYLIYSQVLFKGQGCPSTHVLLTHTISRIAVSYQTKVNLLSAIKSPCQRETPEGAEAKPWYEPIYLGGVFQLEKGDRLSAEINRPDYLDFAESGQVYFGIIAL

NC(=O)C(F)(F)C(F)(F)C(F)(F)F
not listed: [10]
inactive: all other assays above

O=S(=O)(O)CCC(F)(F)C(F)(F)C(F)(F)C(F)(F)C(F)(F)C(F)(F)C(F)(F)C(F)(F)F
not listed: [3] | [10]
inactive: all other assays above

C=CC(=O)OCC(F)(F)C(F)(F)C(F)(F)COC(=O)C=C
inactive: [10]
active: [1] 1.73 µM | [2] 8.13 µM | [3] 9.5 µM and 8.85 µM | [4] 6.41 µM and 7.8 µM | [5] 9.4 µM and 9.64 µM | [6] 10.4 µM and 8.91 µM | [7] 8.47 µM and 6.45 µM | [9] 9.52 µM and 9.72 µM

OCC(F)(F)C(F)(F)C(F)(F)C(F)(F)C(F)(F)C(F)(F)C(F)(F)C(F)(F)CO
active: [2] 24.1 µM | [3] 46.1 µM and 47.5 µM | [4] 49.8 µM and 47.1 µM | [5] 46.8 µM and 47.9 µM | [6] 48.7 µM | [7] 51.3 µM and 19.6 µM | [8] 45.6 µM and 54 µM | [9] 47.9 µM and 45.4 µM
inactive: [1]

Cc1ccc(S(=O)(=O)C(I)I)cc1
active: [4] 2.03 µM | [5] 2.97 µM | [6] 2.82 µM | [7] 2.36 µM | [8] 4.64 µM | [9] 7.94 µM

Cc1cc(O)c(C(C)(C)C)cc1C(C)(C)C
active: [4] 12.9 µM | [5] 26.1 µM | [6] 17.2 µM | [7] 20 µM | [9] 3.83 µM

C=CC(=O)OCC(F)(F)C(F)(F)C(F)(F)C(F)(F)C(F)(F)C(F)(F)C(F)(F)C(F)F
inactive: [4]
active: [4] 46.2 µM | [5] 44.8 µM and 30 µM | [6] 33.7 µM and 14.4 µM | [7] 30 µM and 27.2 µM | [9] 27.2 µM and 37.2 µM

NS(=O)(=O)C(F)(F)C(F)(F)C(F)(F)C(F)(F)C(F)(F)C(F)(F)F
inactive: [3] | [4] | [5] | [6] | [7] | [9]

CCOC(C=C(C)CCC=C(C)C)OCC
active: [9] 27 µM
inactive: [4] | [5] | [6] | [7] | [8]

CCOC(=O)CC(=O)C(F)(F)C(F)(F)F
inactive: [3] | [4] | [5] | [6] | [7] | [9]

O=C(O)C(F)(F)C(F)(F)C(F)(F)C(=O)O
inactive: [4] | [5] | [6] | [7] | [9]

O=C1c2c(O)ccc(Nc3ccc(CCO)cc3)c2C(=O)c2c([N+](=O)[O-])ccc(O)c21
inactive: [6] | [7]
active: [4] 29.9 µM | [5] 15.5 µM | [9] 20 µM

O=S(=O)(Cl)C(F)(F)C(F)(F)C(F)(F)C(F)(F)C(F)(F)C(F)(F)C(F)(F)C(F)(F)F
inactive: [4] | [5] | [6] | [7] | [9]

O=C=NCc1cccc(CN=C=O)c1
inactive: [4] | [5] | [6] | [7] | [8] | [9]

CCN(CC)c1ccc(C=O)c(O)c1
inactive: [5] | [6] | [7] | [9]
active: [4] 20 µM

O=C(Cl)C(F)(F)C(F)(F)C(F)(F)C(F)(F)C(F)(F)C(F)(F)C(F)(F)F
inactive: [4] | [5] | [6] | [7] | [8] | [9]

O=C(O)C(F)(F)OC(F)(F)C(F)(F)OC(F)(F)C(F)(F)OC(F)(F)F
inactive: [4] | [5] | [6] | [7] | [8] | [9]

FC(F)(F)C(F)(F)C(F)(F)C(F)(F)C(F)(F)C(F)(F)CC[Si](Cl)(Cl)Cl
inactive: [4] | [5] | [6] | [7] | [9]

Cc1cc(C)c(O)c(C(C)(C)C)c1
inactive: [4] | [5] | [6] | [7] | [8]
active: [9] 34.2 µM

O=C(Cl)C(F)(F)C(F)(F)C(F)(F)C(F)(F)C(F)(F)C(F)(F)F
inactive: [3] | [4] | [5] | [6] | [7] | [9]

NCC(F)(F)C(F)(F)C(F)(F)C(F)(F)C(F)(F)C(F)(F)F
inactive: [4] | [5] | [6] | [7] | [9]

C=C(C)C(=O)OCC(F)(F)C(F)(F)C(F)(F)C(F)F
inactive: [4] | [5] | [6] | [7] | [9]

C[Si](Cl)(Cl)CCC(F)(F)C(F)(F)C(F)(F)C(F)(F)C(F)(F)C(F)(F)F
inactive: [4] | [5] | [6] | [7] | [9]

FC(F)(F)C(F)(F)C(F)(F)CC1CO1 (stereo not given)
inactive: [3] | [4] | [5] | [6] | [7] | [9]

CCN(CC)c1ccc(N=Nc2ccccc2)cc1
active: [4] 18 µM | [5] 30.3 µM | [6] 20 µM | [7] 20 µM | [9] 20 µM
inactive: [3]

CC1=CC2C3C=CC(C3)C2C1C (stereo not given)
active: [4] 20 µM | [6] 16.7 µM
inactive: [5] | [7] | [8] | [9]

Brc1nc2ccccc2s1
inactive: [4] | [5] | [7] | [9]
active: [6] 0.338 µM

O=C(F)C1(F)C(F)(F)C(F)(F)C(F)(F)C(F)(F)C1(F)F
inactive: [4] | [5] | [6] | [7] | [9]

O=C1C=CC(=O)N1c1ccc(Cc2ccc(N3C(=O)C=CC3=O)cc2)cc1
active: [3] 4.43 µM | [4] 2.18 µM | [5] 3.64 µM | [6] 3.09 µM | [7] 1.99 µM | [9] 3.05 µM

Nc1cc([N+](=O)[O-])cc(Cl)c1O
inactive: [4] | [5] | [6] | [7] | [9]

CC(C)(C)c1cc(CCC(=O)NCCCCCCNC(=O)CCc2cc(C(C)(C)C)c(O)c(C(C)(C)C)c2)cc(C(C)(C)C)c1O
inactive: [5] | [6] | [7] | [9]
active: [4] 1.98 µM

CCN(CC)c1ccc(C=O)cc1
inactive: [4] | [5] | [6] | [7] | [9]

O=S(=O)(OCC(F)(F)F)C(F)(F)C(F)(F)C(F)(F)C(F)(F)F
inactive: [4] | [5] | [6] | [7] | [8] | [9]
active: [8] 3.48 µM

Cc1cnccn1
inactive: [5] | [6] | [7] | [8] | [9]
active: [4] 5.22 µM

O=C=Nc1cccc2c(N=C=O)cccc12
active: [4] 12 µM
inactive: [5] | [6] | [7] | [8] | [9]

COC(F)(C(F)F)C(F)(F)F (stereo not given)
inactive: [3] | [4] | [5] | [6] | [7] | [9]

CC(C)CCCC(C)CCO (stereo not given)
active: [9] 29.9 µM
inactive: [4] | [5] | [6] | [7] | [8]
